High-throughput results from PubChem.
Shown are actives, neighbours in structure and some others; about 1.3% of the full set was active somewhere.
SARS 3CLpro inh-1: SARS-CoV 3CLpro protease inhibition; inhibition, % at 6 µM; P0C6X7; AID 1706; recombinant SARS-CoV 3CLpro, quenched FRET peptide cleavage; actives 0.14% (n = 290,000); in the data active = inhibition above about 12%
VHR inh abs: DUSP3 (human) phosphatase inhibition; P51452; recombinant VHR phosphatase, pNPP absorbance; inhibition, % at 13.3 µM; actives 0.52% (n = 290,000); AID 1654; in the data active = inhibition above about 50%
Target sequence (P51452 whole entry, looked up): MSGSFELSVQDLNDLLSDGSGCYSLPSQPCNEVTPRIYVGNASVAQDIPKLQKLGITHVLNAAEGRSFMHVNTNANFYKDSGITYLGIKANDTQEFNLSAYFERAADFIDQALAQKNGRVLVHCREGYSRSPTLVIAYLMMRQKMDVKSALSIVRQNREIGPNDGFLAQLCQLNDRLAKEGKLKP
CCHFV vOTU inh: CCHFV vOTU protease inhibition; inhibition, % at 11.5 µM; actives 0.55% (n = 370,000); AID 651958; Pep-AMC fluorescence; in the data active = inhibition above about 30%
TcdB GH inh: TcdB glycohydrolase inhibition; P18177; TcdB glycohydrolase enzymatic assay, plate reader; inhibition, % at 9.99 µM; actives 0.24% (n = 350,000); in the data active = inhibition above about 10%
BH1578 lux ind: induces V. cholerae light production without autoinducers. AID 588436. activation, % at 18.7 µM. V. cholerae BH1578 lux reporter, luminescence, 6 h. actives 0.16% (n = 350,000); in the data active = activation mostly above about 9.7%, no sharp cut-off
SSB-PriA inh: K. pneumoniae PriA-SSBct interaction inhibition; AlphaScreen SSBct-PriA binding, biotinylated peptide; actives 0.6% (n = 430,000); inhibition, % at 33 µM; in the data active = inhibition mostly above about 37%, no sharp cut-off; inactive = mostly below about 20%
SARS 3CLpro inh-2: SARS 3CLpro inhibition, confirmation assay; actives 36% (n = 380); shares compounds with SARS 3CLpro inh-1; AID 1879; inhibition, % at 6 µM; QFRET protease activity assay; in the data active = inhibition above about 13%
Each line names hits and unclear results; the compound was inactive in the other large screens (follow-up assays come after a bar, where shown).

O=C(Nc1ccccc1)NN(C(=O)CCl)c1ccccc1	SARS 3CLpro inh-1 32 | SARS 3CLpro inh-2 36
O=C1C(=O)N(C/C=C/c2ccccc2)c2ccccc21	SARS 3CLpro inh-1 34 | SARS 3CLpro inh-2 36
CCN1C(=O)C(C)(C)COc2ccc(NC(=O)c3c(OC)cccc3OC)cc21	none (no result: SARS 3CLpro inh-1, VHR inh abs, CCHFV vOTU inh, TcdB GH inh, BH1578 lux ind)
O=C(Nc1nc(-c2cccs2)cs1)c1ccc(Cl)cc1	SARS 3CLpro inh-1 13 (no result: TcdB GH inh) | SARS 3CLpro inh-2 inactive
O=C1C(=O)N(CCCc2ccccc2)c2ccccc21	SARS 3CLpro inh-1 19 (no result: CCHFV vOTU inh, TcdB GH inh) | SARS 3CLpro inh-2 22
COc1ccc(-c2ccc(=O)n(Cc3nc(-c4cccc(Br)c4)no3)n2)cc1	none (no result: SARS 3CLpro inh-1, VHR inh abs, CCHFV vOTU inh, TcdB GH inh, BH1578 lux ind)
CCC(=O)N1CCCC1(C)C(=O)Nc1ccc(OC(F)F)cc1 (stereo unspecified)	none (no result: SARS 3CLpro inh-1, VHR inh abs, SSB-PriA inh)
Cc1cccc(NC(=S)NN2CCOCC2)c1C	SARS 3CLpro inh-1 13 (no result: TcdB GH inh) | SARS 3CLpro inh-2 inactive
Cc1ccc2c(c1)c(C)cc[n+]2Cc1ccccc1	none (no result: TcdB GH inh)
O=C(Nc1nc(-c2ccccc2)cs1)c1cccc([N+](=O)[O-])c1C(=O)O	SARS 3CLpro inh-1 16 | SARS 3CLpro inh-2 28
COC1(CNS(=O)(=O)Cc2noc3ccccc23)Cc2ccccc2C1	none (no result: SARS 3CLpro inh-1, VHR inh abs, CCHFV vOTU inh, TcdB GH inh, BH1578 lux ind)
Cc1noc(NS(=O)(=O)c2ccc(NS(=O)(=O)c3ccc(Cl)cc3)cc2)c1C	none (no result: SARS 3CLpro inh-1, VHR inh abs)
O=S(=O)(c1cccc(NC(=S)N2CCN(c3ccccc3)CC2)c1)C(F)F	SARS 3CLpro inh-1 13 (no result: TcdB GH inh) | SARS 3CLpro inh-2 inactive
Cn1ncc(Cl)c1C(=O)Nc1ccc2c(c1)OCO2	SARS 3CLpro inh-1 13 | SARS 3CLpro inh-2 inactive
O=C(Nn1cnc2ccccc2c1=O)c1ccc(Br)cc1	SARS 3CLpro inh-1 14 | SARS 3CLpro inh-2 inactive
Cc1cccc(NS(=O)(=O)c2nnc(NC(=O)c3ccc(Cl)cc3)s2)c1	SARS 3CLpro inh-1 13 | SARS 3CLpro inh-2 inactive
COc1ccc(C2CCNC2)cc1 (stereo unspecified)	none (no result: SARS 3CLpro inh-1, VHR inh abs, CCHFV vOTU inh, TcdB GH inh, BH1578 lux ind)
N/C(=N\S(=O)(=O)c1cc(C(F)(F)F)cc(C(F)(F)F)c1)c1ccc(Cl)cc1	SARS 3CLpro inh-1 14 (no result: SSB-PriA inh) | SARS 3CLpro inh-2 inactive
CC(C)CS(=O)(=O)C1=NSC2=NC(=O)/C(=C\c3ccc(OC(=O)c4ccco4)cc3)C(=N)N21	SARS 3CLpro inh-1 13 | SARS 3CLpro inh-2 inactive
COc1ccc(C2C(O)C(c3c[nH]c4ccccc34)=NN2C(=O)CCl)cc1 (stereo unspecified)	SARS 3CLpro inh-1 61 | SARS 3CLpro inh-2 78
Cn1nc(CNC(=O)Cc2ccccc2Cl)c2c1CCOC2	none (no result: SARS 3CLpro inh-1, VHR inh abs, CCHFV vOTU inh, TcdB GH inh, BH1578 lux ind)
CCN(CC)S(=O)(=O)N1CCC(C(=O)NCc2ccco2)CC1	none
CNc1ccc(Br)cc(C(=O)/C=C/c2ccc3c(c2)OCO3)c1=O	SARS 3CLpro inh-1 13 (no result: TcdB GH inh) | SARS 3CLpro inh-2 inactive
CS(=O)(=O)Nc1cccc(NC(=O)c2ncc(-c3ccc(F)cc3)o2)c1	none (no result: SARS 3CLpro inh-1, VHR inh abs, CCHFV vOTU inh, TcdB GH inh, BH1578 lux ind)
Cc1nnc(NC(=O)CCc2ccc(=O)n(C)n2)s1	none (no result: SARS 3CLpro inh-1, VHR inh abs, CCHFV vOTU inh, TcdB GH inh, BH1578 lux ind)
O=C(Nc1nnc(C2CCCCC2)s1)c1cccs1	none
Cc1ccc(S(=O)(=O)Nc2c(O)ccc3ccccc23)cc1	none (no result: SARS 3CLpro inh-1, VHR inh abs, CCHFV vOTU inh, TcdB GH inh)
COc1ccc(NC(=O)c2csc(Nc3ccc(OC(F)F)cc3)n2)c(OC)c1	none (no result: SARS 3CLpro inh-1, VHR inh abs, CCHFV vOTU inh, TcdB GH inh, BH1578 lux ind)
O=c1cc(-c2ccccc2)oc2ccccc12	none (no result: SARS 3CLpro inh-1, VHR inh abs)
COC(=O)[C@]12C[C@H](CC(=O)NCc3ccccc3)C(=O)N(Cc3ccc(Cl)cc3Cl)C1=C[C@H](C1CCCC1)O[C@@H]2C	none (no result: SARS 3CLpro inh-1, VHR inh abs, TcdB GH inh, BH1578 lux ind, SSB-PriA inh)
CSC1CC2CCC(C1)N2S(=O)(=O)c1ccc(-c2cccc(Cl)c2)cc1 (stereo unspecified)	none (no result: SARS 3CLpro inh-1, VHR inh abs, CCHFV vOTU inh, TcdB GH inh, BH1578 lux ind)
Cc1ccc(-c2cc(NC(=O)c3ccccc3[N+](=O)[O-])n[nH]2)cc1	SARS 3CLpro inh-1 16 | SARS 3CLpro inh-2 14
CC(C)NC(=O)CN1CCN(c2ncccn2)CC1	SARS 3CLpro inh-1 12 (no result: TcdB GH inh) | SARS 3CLpro inh-2 inactive
COc1ccc(N(Cc2cc(=O)[nH]c3ccccc23)C(=O)CCl)cc1	SARS 3CLpro inh-1 16 | SARS 3CLpro inh-2 25
Nc1nnc(-c2ccco2)s1	none (no result: TcdB GH inh)
C=CC[C@@H](CC(=O)N[C@@H](CO)Cc1ccccc1)C(=O)N[C@H](COC(=O)[C@H](CC=C)CC(=O)OC(C)(C)C)Cc1c[nH]c2ccccc12	none (no result: SARS 3CLpro inh-1, VHR inh abs)
CCOc1ccc(-c2ccc(=O)n(CCNC(=O)Nc3ccc(C(F)(F)F)cc3)n2)cc1	none (no result: SARS 3CLpro inh-1, VHR inh abs, CCHFV vOTU inh, TcdB GH inh, BH1578 lux ind)
O=C(Nc1ccc(NC(=S)NC(=O)c2ccccc2Cl)cc1)c1cccc(Cl)c1	SARS 3CLpro inh-1 16 (no result: VHR inh abs, TcdB GH inh) | SARS 3CLpro inh-2 inactive
Cc1cccc(NS(=O)(=O)c2nnc(NC(=O)c3cccc(C)c3)s2)c1	SARS 3CLpro inh-1 12 | SARS 3CLpro inh-2 inactive
